# Calls of active or inactive are those of the source. Rule for the calls: active = hit-call score of the fitted dose curve at least 0.9, where 1 is the maximum; inactive = score below 0.9.
# Experiment: CCTE_Padilla_ZF_Score.Any: CCTE's 144 Hour Post-fertilization zebrafish Assay Score for Any Mortality or Malformation, Padilla Lab (AID 2284416)
# Description: CCTE_Padilla_ZF_Phenotype_Score is a whole embryo, multiplexed assay using zebrafish ova exposed for 144 hours post fertilization on a 96-well plate.CCTE_Padilla_ZF_Score.Any is one of one assay component(s) measured or calculated from the CCTE_Padilla_ZF_Phenotype_Score assay. It is designed to make measurements of zebrafish development as detected with brightfield microscopy of developing zebrafish embryos.Data from the assay component CCTE_Padilla_ZF_Score.Any was analyzed into 1 assay endpoints. This assay endpoint, CCTE_Padilla_ZF_Score.Any, was analyzed in the positive analysis fitting direction relative to DMSO as the negative control and baseline of activity. Using a type of viability reporter, gain-of-signal activity can be used to understand changes in developmentals as they relate to the whole embryo. To generalize the intended target to other relatable targets, this assay endpoint is annotated to the zebrafish development intended target family, where the subfamily is embryonic morphogenesis and mortality.
# Zebrafish husbandry: Wild type adult zebrafish (Danio rerio; undefined outbred stock obtained from Aquatic Research Organisms, Hampton, NH, 03842) were housed in an AAALAC-approved animal facility at 28C with a 14:10 h light: dark cycle (lights on at 08:30 h). Adult fish (2-3 females per male; density = 15-20 adults per tank) were kept in one of several 9-liter (L) flow-through colony tanks (Aquaneering Inc., San Diego, CA). All adults in a colony tank were placed in a 2 L (static) breeding tank (Aquatic Habitats, Apopka, FL) one hour prior to light onset. Typically, adults from two to three colony tanks were mated on the same day. Two hours after light onset the adults were returned to the colony tank. All embryos were gathered from each breeder tank, pooled, and placed in a 28C water bath for 2 h, followed by two washes with 0.06% bleach (v/v) in 10% Hanks' Balanced Salt Solution (13.7 mM NaCl 0.54 mM KCl, 25 uM Na2HPO4, 130 uM CaCl2 100 um MgSO4 and 420 um NaHCO3,), hereafter referred to as Hanks' solution, for 5 min in order to remove any residual bacteria or fungi. Immediately following washing, the embryos were examined, and healthy embryos were separated from dead or unfertilized eggs and moved into fresh Hanks'. Chemical exposures: Zebrafish embryos were exposed in 96-well plates. Between 6- and 8-hours post fertilization (hpf), healthy embryos (with chorions) were transferred, one embryo per well, into 96 well (0.5 mL) microtiter plates (Cell Culture-Treated, Flat-Bottom Microplate 96 well [Corning Costar, Kennebunk, ME; Cat 09-761-145]) filled with 200 uL of Hanks' solution. A random number generator was used to assign the order in which the rows of embryos were plated in 96 well plates each week. After plating, the embryos were dosed with 0.8 uL of the chemical dosing solution then immediately sealed with AlumaSeal II (Excel Scientific Inc, Victorville, CA) to prevent volatilization of the chemicals, and then placed in a leakproof secondary container. These containers were placed in an incubator maintained on a 14:10 h light: dark cycle at 26C for rearing. On 5 dpf, live larvae were gently moved out of the plate with test chemicals and into a new 96 well mesh plate (Millipore Corp., Bedford, MA) with just the Hanks' solution. Once within the mesh well plate, the animals were rinsed with 400 uL of fresh Hanks' three times, and then the plates were covered with a non-adhesive material (Microseal A, BioRad, Hercules, CA), plate lid added, and then plate sides wrapped in Parafilm (PM992, Bermis Company, Neenah, WI), and returned to the incubator. […]
Structure (SMILES),outcome,AC50
O=C(O)C(F)(F)C(F)(F)C(=O)O,inactive,–
O=C(O)C(F)(F)OC(F)(F)C(F)(F)OC(F)(F)F,inactive,–
O=C(O)C(F)(F)OC(F)(F)C(F)(F)OC(F)(F)C(=O)O,inactive,–
CC(O)C(F)(F)C(F)(F)F (centres undefined),inactive,–
FC(F)(F)C(F)(C(F)(F)F)C(F)(F)C(F)(F)CC1CO1 (centres undefined),inactive,–
O=C(O)C(F)(OC(F)(F)C(F)(F)C(F)(F)F)C(F)(F)F (centres undefined),inactive,–
O=S(=O)(F)C(F)(F)C(F)(F)C(F)(F)C(F)(F)C(F)(F)C(F)(F)C(F)(F)C(F)(F)F,inactive,–
OCC(F)(F)OC(F)(F)C(F)(F)OC(F)(F)C(F)(F)OC(F)(F)F,–,27.5 µM (active)
C=CC(=O)OCC(F)(F)C(F)F,–,9.85 µM (active)
COC(=O)C(F)(F)C(F)(F)OC(F)(C(F)(F)F)C(F)(F)OC(F)=C(F)F (centres undefined),inactive,–
OCC(F)(F)OC(F)(F)C(F)(F)OC(F)(F)C(F)(F)OC(F)(F)CO,inactive,–
NC(=O)C(F)(F)C(F)(F)F,inactive,–
O=C(O)C=CC(F)(C(F)(F)F)C(F)(F)F,inactive,–
OCC(F)(F)OC(F)(F)C(F)(F)OC(F)(F)CO,inactive,–
